About 83,000 compounds went through this panel and 20% of them were active in at least one assay; those are over-represented in the sample as a whole.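 A percent growth of 40 corresponds to 60% growth inhibition; 0 means no net growth; -100 means all cells died. Active threshold: below 10.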 A number with no mark means an inactive call. Calls of active or inactive are those of the source.

The assay relates to HL-60(TB) leukemia. As to the kind of experiment: NCI-60 one-dose screen, 48 h (100 = growth as untreated, 0 = no growth, -100 = all killed). The note with it: 10 µM unless noted.
Take `C#CCOc1cc(N(CC)CC)ccc1C(C(=O)NC(C)(C)C)N(C(=O)C1CCc2cc(F)ccc2O1)c1ccc(F)c(Cl)c1` (stereo not given): the growth is 27.2%.
In the case of `O=C(/C=C/c1cccc(OCc2ccc(F)cc2)c1)c1nc2ccccc2[nH]1`, the growth was 8% (active).
Take `C=C1CCC2C3(C)COC(c4ccccc4)OC3CCC2(C)C1CC(Sc1ccccc1)C1=CCOC1=O` (stereo not given): the growth was -33% (active).
The same measure for `O=C1/C(=C/C=C/c2ccco2)SC(=S)N1CC(=S)C1C=CS(=O)(=O)C1` (stereo not given): 59.4%; for `CC1(c2cc3cc(Br)ccc3oc2=O)NC(=O)c2c(/C=C/C(=O)OC3CC4CCC3(C)C4(C)C)cccc2N1` (stereo not given): 48.9%; for `CN(CCSSCCN1CCOCC1)C(=O)Oc1cc2c(c3ccccc13)[C@H](CCl)CN2C(=O)c1cc2cc(OCCCN3CCC3)ccc2[nH]1`: -45.8% (active).
The same measure for `CC(C)(C)c1ccc(NCc2cn(-c3ccc(C(=O)O)cc3)nc2-c2ccc(C#N)cc2)cc1`: 3.14% (active); for `O=C(NC(=S)N1CCN(c2ncnc3c2cnn3-c2ccccc2)CC1)c1ccc(Cl)cc1`: 95.5%; for `Cc1ccc(NC(=O)CN2CCN(c3ncnc4c3cnn4-c3ccccc3)CC2)cc1`: 95.4%.
The same measure for `O=c1[nH]c2ccccc2cc1CSc1nccc(-c2ccc3ccccc3c2)n1`: 50.7%.
Consider `Nc1n[nH]c2cccc(C#Cc3cccc(NC(=O)Nc4cc(C(F)(F)F)cc(C(F)(F)F)c4)c3)c12`, for which the growth is -9.4% (active).
For `COc1ccc(N=Nc2c(N)nn3c(-c4cc5cc(Br)ccc5oc4=O)ccnc23)cc1` the value was 102%; for `O=C(N=Nc1c(O)[nH]c2ccc(Br)cc12)c1ccc2nc(-c3ccc(Cl)cc3)[nH]c2c1`, 20.9%.
In the case of `CN(C)CCOc1ccc(C(=O)C2[C@H](c3ccc(Cl)cc3)[C@@H](c3ccccc3)NC23C(=O)Nc2ccccc23)cc1` (stereo not given in full), the growth is 35.1%.
For `Cn1cc(/C=N/Nc2cccc(Cl)n2)c2ccccc21` the value was 56.6%.
Regarding `CC(=O)Nc1ccc(-c2cn(-c3cccc(C(=O)Nc4ccc(F)c(C(F)(F)F)c4)c3)nn2)cn1`, the growth was 62.8%.
The same measure for `COc1ccc(C2c3sc4ccc(C)cc4c3Oc3nc[nH]c(=O)c32)cc1` (stereo not given): 85.2%; for `CN1CCc2c(sc3ncnc(N/N=C/c4cccc(Cl)c4Cl)c23)C1`: -50.9% (active); for `Cc1ccc(C(C(=O)NC2CCCCC2)N(Cc2ccccc2Cl)C(=O)c2ccc(CN3CCOCC3)o2)o1` (stereo not given): 84.6%.
For `N#Cc1c(-c2cccnc2)cc(-c2ccc3ccccc3c2)[nH]c1=O` the value was 72.6%; for `C=C1CCC2C3(C)COC(c4ccccc4F)OC3CCC2(C)C1CC(O)C1=CCOC1=O` (stereo not given), 70.5%.
The same measure for `CC1(c2ccccc2)NC(=O)N(CC(=O)Nc2ccc(C(=O)/C=C/C=C/c3ccccc3)cc2)C1=O` (stereo not given): 36.8%.
As for `COc1ccc(-c2nc3cc(C)ccc3n2CC(=O)N=Nc2c(O)[nH]c3ccccc23)cc1`, the growth is 8.05% (active).
The same measure for `COc1cc2oc(-c3cccc(C(=O)Nc4ccc(Cl)cc4)c3)cc(=O)c2c(OCCNC(=O)[C@H](CCC(=O)OC(C)(C)C)NC(=O)OC(C)(C)C)c1OC`: 101%; for `COc1ccc2oc(=O)c(C3(C)NC(=O)c4c(/C=C/C(=O)OC(C)(C)C)cccc4N3)cc2c1` (stereo not given): -5.42% (active); for `COc1cccc(COc2ccc(/C=C3\Oc4cc(O)ccc4C3=O)cc2)c1`: 79.5%.
The same measure for `Cn1cc(-c2cc3nc(-c4c[nH]c5ccc(Br)cc45)cc(N)n3n2)c2ccccc21`: -45.3% (active).
The same measure for `COc1ccc2[nH]c(O)c(N=Nc3nc(-c4ccc(Cl)cc4)cs3)c2c1`: 58%; for `COc1cc(C2CC(c3cc(OC)c(OC)c(OC)c3)=Nc3c(N)nc(N)nc3N2)ccc1Oc1nc(Nc2ccc(F)cc2)nc(N(C)C)n1` (stereo not given): 8.45% (active).
As for `CC12CC[C@@H]3[C@]4(C)COC(c5cn[nH]c5-c5cccc(Br)c5)O[C@@H]4CC[C@@]3(C)[C@@H]1CC(C1=CCOC1=O)O2` (stereo not given in full), the growth is 13%.
The same measure for `O=C1c2cccc3c(N4CCN(c5ccccc5)CC4)ccc(c23)C(=O)N1c1cccc(-c2nn(-c3ccccc3)cc2-c2nc3ccccc3s2)c1`: 98.5%; for `COc1ccc(NC(=O)Cn2c(/C=C/c3ccc(N(C)C)cc3)nc3ccccc3c2=O)cc1`: 82.2%; for `COc1ccc(NC(=O)Cn2c(O)c(N=Nc3ccc(S(N)(=O)=O)cc3)c3ccccc32)cc1`: 96.9%.
For `O=C1CCC(N2Cc3cc(CC(=O)Nc4ccc(N5CCCCC5)cc4)ccc3C2=O)C(=O)N1` (stereo not given) the value was -0.226% (active).
For the molecule `N/C(=N\c1nc2ccccc2s1)NC(=O)Nc1ccccc1[N+](=O)[O-]`, the growth is -11.1% (active).
The same measure for `O=c1c2ccccc2nc(COc2ccccc2)n1/N=C/c1ccc(F)cc1`: 94.8%.
The same measure for `COc1ccc(-c2cc(C(=O)N=Nc3c(O)[nH]c4ccc(Cl)cc34)c3ccccc3n2)cc1OC`: 109%; for `Cc1nn(-c2ccccc2)c2nc(C)n(C(=O)N/N=C/c3cccc([N+](=O)[O-])c3)c(=O)c12`: 74%.
For `O=C1N/C(=N\c2nccs2)S/C1=C\c1cccs1` the value was 25.1%.
As for `O=C(CSc1nnc(-c2c[nH]c3ccccc23)n1-c1ccccc1)c1ccccc1`, the growth was 87.2%.

For the origin of these results see PubChem BioAssay (NCI).
